The list is not random: actives were taken first. Their share in the collection is about 2%.
Abeta rescue: compounds reversing amyloid beta toxicity in yeast; Potency, µM (doses to about 46.1 µM), usual class: activators; 410,000 tested, 0.063% active; yeast expressing A-beta42, growth rescue, OD600, 48 h; response scale: 0% DMSO, 100% iron-clioquinol control; note: nearly all actives have a fitted effect of over 55% in size
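Yeast growth medium received pinned compounds, then yeast cells expressing toxic A-beta were added; plates incubated at 30 C for 48 hr. Growth read as absorbance at 600 nm, normalized to DMSO and equimolar FeCl3 plus clioquinol controls.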
MBNL1 CUG block: MBNL1-poly(CUG) RNA binding inhibition; TR-FRET MBNL1-His/biotin-(CUG)12 binding, 665/545 ratio; AID 2675; 280,000 tested, 0.036% active; Q9NR56; Potency, µM (top dose mostly 57.5 µM), without a hit: top-dose activity change, negative = inhibition, actives largely listed as inhibitors; active = well fitted inhibition curve with a large enough effect in the signal ratio, with a control signal flat, not every such curve was filed as active; inconclusive = small, poorly fitted or top-dose-only effect, or effect the other way, or a change in a side signal; inactive = no such curve, though single readings can be large or run the other way; the % refers to the signal ratio; note: % is set by controls: 0 for no effect and ±100 for the full control effect
Target sequence (Q9NR56 whole entry, looked up): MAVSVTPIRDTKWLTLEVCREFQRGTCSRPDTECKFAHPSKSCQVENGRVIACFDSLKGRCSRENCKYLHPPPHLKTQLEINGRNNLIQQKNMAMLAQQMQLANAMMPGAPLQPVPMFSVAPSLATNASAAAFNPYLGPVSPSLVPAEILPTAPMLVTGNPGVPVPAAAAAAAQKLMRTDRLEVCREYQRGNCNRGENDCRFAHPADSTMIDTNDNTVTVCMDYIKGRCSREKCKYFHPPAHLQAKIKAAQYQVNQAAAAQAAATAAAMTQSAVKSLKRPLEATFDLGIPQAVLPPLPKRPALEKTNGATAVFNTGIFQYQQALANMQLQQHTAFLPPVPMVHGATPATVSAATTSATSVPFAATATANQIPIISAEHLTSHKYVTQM
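Compound titration spanned 92 nM–58 uM against the MBNL1-His/biotin-(CUG)12 complex. After 60 min at room temperature with 5 nM streptavidin-XL665 and 0.055 ng/ul terbium anti-His, ratiometric 665/545 nm emission (Ex 340 nm) normalized to controls.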
Glioma ERSR ind: ER stress response induction in glioma; U87-MG GRP78 promoter luciferase reporter, 16 h; Potency, µM, for inactives: at the top dose activation, most hits filed as activators; 420,000 tested, 0.02% active; AID 602332; note: series mostly up to about 76 µM; % of control where 0% means no effect; nearly all actives have a fitted effect of over 35% in size
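Stably transfected U87-MG glioma cells carrying a GRP78-based luciferase sensor; 16 h compound incubation. Luminescence end-point read 10 min after Bright-Glo addition at room temperature.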
aSyn rescue: rescues yeast growth from alpha-synuclein toxicity; Yeast expressing alpha-synuclein, growth rescue, BacTiter-Glo, 24 h; 370,000 tested, 0.14% active; AID 652106; Potency, µM (doses to about 46.1 µM), inactives show at the highest dose growth rescue (activation), hits mostly activators; note: % of control where 0% means no effect; nearly all actives have a fitted effect of over 65% in size
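Readout is rescue of growth in alpha-synuclein-expressing yeast, so inhibitors of toxicity appear as activators. Growth after 24 hr at 30 deg C in galactose medium is quantified by luminescence.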
FUS yeast rescue: FUS proteinopathy suppression in yeast; Potency, µM (highest dose often 76.6 µM), usual class: activators; 390,000 tested, 0.24% active; S. cerevisiae FUS-expressing, growth rescue, OD600, 24 h;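 note: plate controls were DMSO vehicle for no effect and reference control for full effect; nearly all actives have a fitted effect of over 55% in size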
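Yeast expressing FUS under galactose induction, OD 0.005 in 2% galactose medium; compounds in a dilution series, 24 h at 30C. Growth rescue by absorbance at 600 nm; CP55940 positive control, DMSO negative.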
TDP-43 yeast inh: TDP-43 toxicity inhibition in yeast | Potency, µM (top dose mostly 46.1 µM), for the others: at the highest dose growth rescue (activation), most hits filed as activators | 410,000 tested, 1.8% active | TDP-43 expressing yeast growth rescue, BacTiter-Glo, 24 h | AID 652104; note: % of control where 0% means no effect; nearly all actives have a fitted effect of over 50% in size
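Yeast expressing TDP-43 (pregrown in raffinose, seeded at OD600=0.02 in galactose medium) exposed to compounds 24 hr at 30 deg C. Growth read by BacTiter-Glo luminescence; rescue of toxicity appears as increased signal.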
Starred values were filed as active, the others as inactive; i = inactive; ? = inconclusive; · = no result given; ! = not confirmed by another sample; [ ] = another dose, or the depositor's remark. Unless noted, calls come from the whole dose curve; as a rule, active = well fitted curve in the direction sought with a large enough effect; inconclusive = small, poorly fitted or top-dose-only effect, or another doubt; inactive = no such curve, though single readings can be large; an effect the other way counts as inactive or inconclusive. Potency is the fitted concentration of half-maximal effect.

SMILES | Abeta rescue | MBNL1 CUG block | Glioma ERSR ind | aSyn rescue | FUS yeast rescue | TDP-43 yeast inh
COc1cccc(Cn2cc(COC(=O)NCC(C)C)nn2)c1 | · | · | · | · | i | ·
COCCN1C(=O)/C(=C/c2cc3c(cc2Br)OCO3)NC1=S | i | ? | -1% | -5% | i | 20µM*
COc1ccc(S(=O)Cc2ccc(C(=O)N3CCN(c4cccc(C)c4C)CC3)o2)cc1 (configuration not stated) | i | -3% | -4% | 5% | i | 20µM*
CC1(C(=O)NS(=O)(=O)C2CC2)CCN(C(=O)C2(c3ccc(Cl)cc3)CCCC2)C1 (configuration not stated) | i | · | -1% | 4% | i | -5%
COC(CNC(=O)[C@H](Cc1ccccc1)NCC(=O)NC1CCCCC1)OC | · | · | · | · | i | ·
CC(C)(C)n1ncc2c(=O)n(Cc3c(Cl)ccc(Cl)c3Cl)cnc21 | · | · | -3% | · | · | ·
CCCN(CC(=O)Nc1ccccc1OC)C(=O)c1ccc(COc2ccccc2)o1 | i | · | -1% | 1% | ? | 11µM*
Cc1nc(S(=O)(=O)NC2CCCCC2)c(C#N)c(C)c1Cl | i | 6% | 2% | 17% | i | ?
Cc1c(Cc2ccccc2)sc(NC(=O)c2ccco2)c1C(N)=O | i | -1% | 4% | -49% | i | -41%
COc1ccc(Cl)cc1-c1cc(C(=O)NCC2CCCCC2)[nH]n1 | i | · | -3% | -1% | i | ?
O=C(C(=O)N1CCC(Cc2ccccc2)CC1)c1cccc(Br)c1 | i | · | · | 4% | i | -9%
O=S(=O)(CCSc1nc2ccccc2s1)c1nc2ccccc2s1 | i | -3% | -16% | -54% | i | 2.5µM*
COc1cc(NC(=O)CSc2nc(C)cc(=O)[nH]2)cc(OC)c1 | · | · | · | · | i | ·
CC1(Cc2ccc(Cl)cc2)C(=O)Nc2c(Cl)ccc(Cl)c21 (configuration not stated) | i | · | 0% | ? | i | -26%
COc1ccc(CCNC(=O)c2ccc(CS(=O)(=O)c3ccc(Cl)cc3)o2)cc1OC | i | -10% | -5% | -2% | i | -28%
Cc1cc(=O)oc2cc(OCCc3ccccc3)ccc12 | i | -1% | 5% | 2% | i | 13µM*
O=P(O)(O)OC[C@@H](O)CO | · | · | -4% | · | · | ·
CC(C)(C)c1ccc(S(=O)(=O)Nc2noc3ccccc23)cc1 | i | 5% | -3% | -11% | i | 20µM*
Cc1ccc(CN2C(=O)c3ccccc3Sc3ccc(C(=O)NCc4ccco4)cc32)cc1 | i | · | 1% | · | 10µM* | 22%
Cc1ccc(-c2nn3c(-c4ccc(C)cc4)nnc3c3ccccc23)cc1 | i | · | 0% | · | i | 16%
Clc1cccc(Cc2c(-c3ccco3)nc3c4ccccc4ccn23)c1 | i | · | · | 15% | i | ?
Cc1c(C(=O)NCC2Cc3cccc(-c4cncnc4)c3O2)c(-c2ccccc2)nn1-c1ccccc1 (configuration not stated) | · | · | -7% | · | · | ·
N#Cc1ccc(-c2nc3ccc(Br)cn3c2Cc2cccc(Cl)c2)cc1 | i | · | 2% | -15% | i | ?
COc1cc2c(NC3CCN(C)CC3)nc(N3CCCN(C)CC3)nc2cc1OCCN(C)C | · | · | · | -3% | · | ·
COc1cccc(C(C)(O)c2nc(/C=C/c3ccccc3)cs2)c1 (configuration not stated) | i | · | 0% | ? | i | 25µM*
SMILES | Abeta rescue | MBNL1 CUG block | Glioma ERSR ind | aSyn rescue | FUS yeast rescue | TDP-43 yeast inh
Cc1ccccc1NC(=S)NC(=O)C1CCCCC1 | ? | -8% | 2% | 0% | i | 25%
CN(C(=O)c1ccc(Oc2ccc([N+](=O)[O-])cc2)cc1)C1CCCCC1 | i | ? | 2% | -13% | ? | 20µM*
c1csc(-c2nn3cnnc3c3ccccc23)c1 | i | 14% | -2% | -1% | i | 22µM*
CCCC(=O)Nc1nc(-c2ccccc2)ns1 | i | -9%[11.5 µM] | 0% | -24% | · | 16µM*
CCOC(=O)c1noc2ncnc(NCc3ccccc3OC)c12 | i | · | -3% | · | i | 28µM*
NC(=S)c1cnn2c(-c3cccc(C(F)(F)F)c3)ccnc12 | 6.3µM* | 10% | -2% | -11% | i | ?
Cc1ccc2c(c1)nnn2C1CCN(C(=O)C2CCCCC2)CC1 | i | -5% | -1% | 4% | i | 20µM*
Cc1ccc2c(c1)CCCN2C(=O)c1ccoc1C | i | 6% | -1% | 2% | 5.6µM* | -18%
CCn1c(SCc2nc(-c3ccccc3)no2)nc2ccccc21 | i | -11% | 0% | 6% | i | 16µM*
CCc1nc(SCC(=O)c2ccc3c(c2)OCCO3)c2ccccc2n1 | i | ? | 15% | 0% | i | 18µM*
NC(=S)NN=C(c1ccccc1)c1ccccc1 | ? | -4% | 1% | -22% | i | 13µM*
CS(=O)(=O)c1ccc(-c2cccc3c2OC(CNC(=O)c2ccnc(Cl)c2)C3)cc1 (configuration not stated) | · | · | -6% | · | · | ·
O=C(c1cncs1)N(Cc1cc2cc3c(cc2nc1N1CCOCC1)CCC3)CC1CCCO1 (configuration not stated) | · | · | -4% | · | · | ·
Cc1ncoc1C(=O)N1CCOc2ccc(CN3CCN(c4ccccn4)CC3)cc2C1 | · | · | -8% | · | · | ·
O=C(N/N=C/C1C(c2ccccc2)C1(Cl)Cl)c1cccc(Cl)c1 (configuration not stated) | i | -1% | 3% | 17% | 5.6µM* | -15%
COC(=O)Cn1c(SCCOc2ccccc2Cl)nc2ccccc21 | i | · | -1% | · | i | 28µM*
CC(COc1ccccc1)NN (configuration not stated) | · | · | -2% | · | · | ·
COc1ccc(C(C#N)=Cc2cccc(OC)c2OC)cc1 | i | · | 2% | -23% | i | 18µM*
Cc1cccc(NC(=S)NC(=O)C2CC2)c1 | · | -4% | · | · | · | ·
